Screens from PubChem BioAssay.
D2 antagonist = D2 dopamine receptor (human) antagonism; P14416; HEK293 TREx D2 cells, calcium flux, dopamine EC80; inhibition, % at 10 µM; 2% of 340,000 active; in the data active = inhibition above about 30%; inactive = below that, where a call was filed; also: 0% is about no effect
Target sequence (P14416 whole entry, looked up): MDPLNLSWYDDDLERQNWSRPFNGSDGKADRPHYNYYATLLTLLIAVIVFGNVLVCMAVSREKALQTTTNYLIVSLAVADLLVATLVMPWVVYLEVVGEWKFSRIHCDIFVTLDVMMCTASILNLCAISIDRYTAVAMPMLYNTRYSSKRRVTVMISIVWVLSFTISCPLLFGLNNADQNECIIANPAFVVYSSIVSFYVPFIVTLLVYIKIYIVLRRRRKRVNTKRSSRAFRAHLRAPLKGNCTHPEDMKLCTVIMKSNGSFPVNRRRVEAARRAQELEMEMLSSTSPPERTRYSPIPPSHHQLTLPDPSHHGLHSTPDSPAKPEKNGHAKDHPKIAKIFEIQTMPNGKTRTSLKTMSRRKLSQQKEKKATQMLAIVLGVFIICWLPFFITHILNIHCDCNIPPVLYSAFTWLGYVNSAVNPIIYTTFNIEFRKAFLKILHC
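Read-out: kinetic calcium fluorescence (1 cycle/s) in inducible HEK293 T-REx D2 cells after an EC80 dopamine addition that followed 180 s compound preincubation. Loss of the dopamine response indicates antagonism.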
D2 ag-1 = activates the human D2 dopamine receptor. P14416. HEK293 T-REx D2 cells, calcium flux agonist mode. activation, % at 2 µM. 0.53% of 340,000 active;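 active = activation over 3 SD above normal in the single-dose calcium agonist read, cut at about 30% in these data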; also: 0% is about no effect
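In this primary screen, compounds producing a positive calcium signal within 180 s of addition to tetracycline-induced, force-coupled HEK293 Trex D2 cells are flagged; cells are dye-loaded with a no-wash calcium kit beforehand.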
D2 PAM-1 = positively modulates the human D2 dopamine receptor allosterically; P14416; HEK293 T-REx D2, calcium flux, EC20 dopamine potentiation; potentiation, % at 10 µM; 0.34% of 340,000 active; AID 485347;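 active = potentiation over 3 SD above the plate norm, cut at about 30% in these data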; also: 0% is about no effect
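Tetracycline-induced Hek293 Trex D2 cells, force-coupled to calcium, loaded with no-wash calcium dye. Compound added with 180 s kinetic read for agonism, then EC20 dopamine and a further 180 s read for potentiation.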
D2 PAM-2 = potentiates the human D2 dopamine receptor allosterically | P14416 | DiscoveRx D2 beta-arrestin cells, luminescence, 90 min; 100% = 57 uM dopamine signal | potentiation, % (concentration not given with the values) | 0.23% of 360,000 active; in the data active = potentiation above about 50%; inconclusive = mostly about 30% to 49%
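D2 cells co-treated with compound plus 50 nM dopamine (EC20) for 90 min at 37 deg C to detect potentiation. Beta-arrestin recruitment was read as enzyme-fragment luminescence after 1 h at ambient temperature. Full response was set by 57 uM dopamine.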
D2 ag-2 = activates the human D2 dopamine receptor; 0.084% of 360,000 active; AID 624465; P14416; activation, % (test concentration not listed); DiscoveRx PathHunter D2 beta-arrestin, luminescence, 90 min; 100% = 57 uM dopamine signal; in the data active = activation above about 40%; inconclusive = between about 15% and that limit
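DiscoveRx PathHunter D2 beta-arrestin cells (2,100/well) attached overnight, then compound-stimulated 90 min at 37 C in HBSS/10 mM HEPES/0.1% Tween-20 buffer; beta-galactosidase complementation read by luminescence after 1 h at ambient temperature. Dopamine 57 uM final (EC100) as control.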
The depositor's hits bear a star. Only some compounds are listed: those with a hit (about 2.4% of all), similar ones and a draw of the others.

What do the screens show for `CN(C)CCNC(=O)c1cc2c(=O)n(C)c3ccccc3c2n1C`?
D2 antagonist: 8.9; D2 ag-1: 1.6; D2 PAM-1: 32.6*; D2 PAM-2: -2.6; D2 ag-2: 1.6

Results for COc1c(O)c(O)c2oc(-c3ccccc3)cc(=O)c2c1OC ?
D2 antagonist: -4.7; D2 ag-1: -0.1; D2 PAM-1: 13.8; D2 PAM-2: inconclusive; D2 ag-2: 7.6

Results for COc1ccccc1NC(=S)NC(=O)Cc1ccc(Cl)cc1 ?
D2 antagonist: 52.3*; D2 ag-1: 9.2; D2 PAM-1: -14.1; D2 PAM-2: 2.5; D2 ag-2: -5.4

What do the screens show for `CN1Cc2ccccc2N(CC(=O)NCc2ccccc2)C1=O`?
D2 PAM-1: -1.7; D2 PAM-2: -8.3; D2 ag-2: -2.5

How did CCN(C(=O)c1cc2c(s1)-c1ccccc1OC2)c1cccc(C(F)(F)F)c1 do in these assays?
D2 ag-1: 0.1; D2 PAM-1: 9.4

Results for O=C(CN1C(=O)COc2ccccc21)NCCCN1CCN(Cc2ccccc2)CC1 ?
D2 antagonist: 10.2; D2 ag-1: 0.7; D2 PAM-1: -16.0; D2 PAM-2: -17.8; D2 ag-2: -1.4

What do the screens show for `O=C(NCCc1ccccc1)C(=O)NCC1OCCN1S(=O)(=O)c1ccc(Br)cc1` (stereo unspecified)?
D2 antagonist: 30.6*; D2 ag-1: -0.1; D2 PAM-1: -2.0; D2 PAM-2: -4.0; D2 ag-2: 11.2

Results for OC(CNCC1CCCCC1)COc1ccccc1 (stereo unspecified) ?
D2 antagonist: 46.5*; D2 ag-1: 0.4; D2 PAM-1: -20.1; D2 PAM-2: -22.1; D2 ag-2: -1.0

How did CC(C)/C=C(/C(=O)c1ccc(Cl)cc1Cl)n1cncn1 do in these assays?
D2 antagonist: 2.0; D2 ag-1: 0.9; D2 PAM-1: 5.8; D2 PAM-2: 20.6; D2 ag-2: 46.0*

What do the screens show for `CC(=O)c1ccc(OCC(O)CN2CCN(S(=O)(=O)c3c(C)cc(C)cc3C)CC2)cc1` (stereo unspecified)?
D2 antagonist: -0.2; D2 ag-1: 0.7; D2 PAM-1: 1.8; D2 PAM-2: -6.3; D2 ag-2: 1.0

How did Cc1cc(C)c(C#N)c(N2CCN(Cc3ccccc3)CC2)n1 do in these assays?
D2 antagonist: 73.8*; D2 ag-1: 0.7; D2 PAM-1: -26.8; D2 PAM-2: -21.3; D2 ag-2: -0.4

Results for COc1ccc(-n2ncc3c2CC(C)(C)CC3NC(=O)c2oc(C)cc2C)cc1 (stereo unspecified) ?
D2 antagonist: -11.0; D2 ag-1: -0.4; D2 PAM-1: 36.5*; D2 PAM-2: 1.4; D2 ag-2: -5.6

What do the screens show for `C#CCSc1nccc(-c2nn(-c3ccc(C)cc3)ccc2=O)n1`?
D2 antagonist: 32.3*; D2 ag-1: 0.5; D2 PAM-1: -18.3; D2 PAM-2: -32.1; D2 ag-2: -4.2

How did COc1ccc(-n2nc([N+](=O)[O-])c(=NCc3ccc4c(c3)OCO4)n2O)cc1 do in these assays?
D2 antagonist: -1.4; D2 ag-1: -0.7; D2 PAM-1: -12.3; D2 PAM-2: 121.8*; D2 ag-2: inconclusive

What do the screens show for `Cc1cc(C)c(C#N)c(N2CCN(S(=O)(=O)Cc3ccccc3)CC2)n1`?
D2 antagonist: -12.7; D2 ag-1: -1.8; D2 PAM-1: 11.7; D2 PAM-2: -6.1; D2 ag-2: -5.8

What do the screens show for `CCc1ccc(NC(=O)N(Cc2cccnc2)Cc2ccco2)cc1`?
D2 antagonist: -5.6; D2 ag-1: -0.5; D2 PAM-1: 32.4*; D2 PAM-2: -14.4; D2 ag-2: -2.0

How did CCOC(=O)c1ccccc1NC(=O)CSc1nccn1C do in these assays?
D2 antagonist: -1.5; D2 ag-1: 0.5; D2 PAM-1: 53.4*; D2 PAM-2: -21.2; D2 ag-2: -2.0

How did COc1cccc(O)c1CN1CCCC(C(=O)c2cccc(C(F)(F)F)c2)C1 (stereo unspecified) do in these assays?
D2 antagonist: 48.6*; D2 ag-1: 0.8; D2 PAM-1: -23.3; D2 PAM-2: -13.9; D2 ag-2: -1.2

Results for O=C(Nc1cccc(F)c1)Nc1c[nH]c(=O)[nH]c1=O ?
D2 antagonist: 11.6; D2 ag-1: 1.1; D2 PAM-1: -7.5; D2 PAM-2: -5.4; D2 ag-2: -3.2

What do the screens show for `O=C(CCS(=O)(=O)c1nc(-c2cccs2)cc(C(F)(F)F)n1)Nc1cc(Br)ccc1O`?
D2 ag-1: 1.2; D2 PAM-1: -2.2

How did O=C(Nc1ccc(NC(=O)C2CC2)cn1)c1ccccc1Cl do in these assays?
D2 antagonist: 22.5; D2 ag-1: -0.3; D2 PAM-1: 9.5; D2 PAM-2: 2.1; D2 ag-2: -1.9

What do the screens show for `COc1cccc(-n2cc(CN(C)Cc3nc(Cc4ccccc4)no3)cn2)c1`?
D2 antagonist: 4.7; D2 ag-1: 10.5; D2 PAM-1: 7.0; D2 PAM-2: -3.9; D2 ag-2: -1.8

How did COc1ccccc1N1CCN(S(=O)(=O)c2ccc3c(c2)CC(C)N3C(C)=O)CC1 (stereo unspecified) do in these assays?
D2 antagonist: 32.8*; D2 ag-1: -0.3; D2 PAM-1: -13.7; D2 PAM-2: -8.2; D2 ag-2: -1.1

What do the screens show for `CN1CCc2c(c3ccccc3n2Cc2ccccc2)C1`?
D2 antagonist: 32.9*; D2 ag-1: 0.1; D2 PAM-1: -21.2; D2 PAM-2: -27.8; D2 ag-2: -2.5

How did COc1ccc(CCN(C)Cc2nc(Cc3ccc(OC)c(OC)c3)no2)cc1OC do in these assays?
D2 antagonist: 36.7*; D2 ag-1: -1.8; D2 PAM-1: 27.0; D2 PAM-2: -8.4; D2 ag-2: -1.0

How did CCOc1ccc(NC(=S)NC(=O)Cc2ccccc2)cc1 do in these assays?
D2 antagonist: 0.6; D2 ag-1: -0.7; D2 PAM-1: 0.8; D2 PAM-2: -5.0; D2 ag-2: 0.7

How did O=c1[nH]c(CN2CCN(C/C=C/c3ccccc3)CC2)nc2ccccc12 do in these assays?
D2 antagonist: 63.4*; D2 ag-1: 29.0; D2 PAM-1: -26.5; D2 PAM-2: -23.9; D2 ag-2: -0.2

Results for COc1ccc(OC)c(NC(=O)c2cc(-c3ccc(C)cc3O)n[nH]2)c1 ?
D2 antagonist: 32.2*; D2 ag-1: -1.0; D2 PAM-1: -1.1; D2 PAM-2: 13.4; D2 ag-2: -3.6

Results for CSCCC(NC(=O)c1ccc(Cl)cc1)C(=O)OCC(=O)N1CCCC1=O (stereo unspecified) ?
D2 antagonist: 1.4; D2 ag-1: 1.3; D2 PAM-1: -10.9; D2 PAM-2: 2.3; D2 ag-2: -0.7

What do the screens show for `CC(=O)Nc1ccc(C2=NNC(=Nc3ccc(S(=O)(=O)N4CCOCC4)cc3)SC2)cc1`?
D2 antagonist: 42.7*; D2 ag-1: -1.0; D2 PAM-1: -5.8; D2 PAM-2: -5.6; D2 ag-2: 6.6
